# Shown is part of a subset that was picked to be rich in hits.
# FECH inh = inhibitors of human ferrochelatase, primary screen, biochemical, purified FECH, Ni-mesoporphyrin absorbance. Ferrochelatase, mitochondrial (Homo sapiens), P22830. Ni-mesoporphyrin absorbance 550 nm. calls only at 10 µM (by protocol). hit rate 3.3% among 20,000. AID 1671448, 2021;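 active = enzyme reaction rate more than 3 SD below the solvent-only control wells on the same plate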;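 also: lower slope than DMSO wells means FECH inhibition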
# Target sequence (P22830 whole entry, looked up): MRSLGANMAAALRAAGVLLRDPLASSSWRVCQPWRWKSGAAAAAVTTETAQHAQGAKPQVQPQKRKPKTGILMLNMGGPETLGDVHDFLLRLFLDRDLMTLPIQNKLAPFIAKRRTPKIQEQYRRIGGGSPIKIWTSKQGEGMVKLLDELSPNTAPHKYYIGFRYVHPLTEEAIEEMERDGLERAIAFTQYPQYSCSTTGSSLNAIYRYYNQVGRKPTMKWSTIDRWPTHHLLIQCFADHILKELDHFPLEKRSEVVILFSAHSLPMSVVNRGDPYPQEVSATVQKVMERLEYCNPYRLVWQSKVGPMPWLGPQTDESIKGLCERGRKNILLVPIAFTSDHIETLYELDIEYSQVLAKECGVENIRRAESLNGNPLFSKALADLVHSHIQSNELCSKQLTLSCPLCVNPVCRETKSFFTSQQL
# Starred values were filed as active, the others as inactive; i = inactive; + = active, no number.
SMILES,FECH inh
Cc1ccc(Nc2nc(N3CCN(C)CC3)nc3c2cnn3-c2ccccc2)cc1,i
CCCc1cc(N2CCn3nc(C(=O)N4CCOCC4)cc3C2)nc(C)n1,i
Cc1nonc1C1CCCN1Cc1nnc(-c2ccc(C)n2C)o1 (centres undefined),i
CC(C)CC1(CO)CCCN(C(=O)c2cccc(C#CC(C)(C)O)c2)C1 (centres undefined),+
COc1ccc(C(=O)Nc2cccc(OCc3cc(=O)n4ccc(C)cc4n3)c2)cc1,i
COc1ccc(-c2ncc3c(=O)n(Cc4cccc(OC)c4)c(=O)n(C)c3n2)cc1,i
CCc1c(C)nc2ncnn2c1Sc1ccc(NS(=O)(=O)c2cc(Cl)ccc2OC)cc1,+
CN1CC2(CCN(C(=O)c3ccc(CC4CCCNC4)cc3)CC2)OC1=O (centres undefined),i
Cc1ccc(NC(=O)CN2C(=O)CN(C)C(=O)c3ccccc32)cc1C,i
Cc1ccsc1-c1cc(C(=O)O)cc(S(=O)(=O)NCC2CCCO2)c1 (centres undefined),i
O=C(Nc1nc2n(n1)C(c1c(F)cccc1Cl)C=C(c1ccccc1)N2)c1ccccc1F (centres undefined),i
Cc1ccc(Cc2nc3nc4c(c(=O)n3[nH]2)CCCC4)cc1,i
O=C(Nc1nc2n(n1)C(c1c(F)cccc1Cl)C=C(c1ccccc1)N2)c1ccco1 (centres undefined),i
CCCc1c(C)nc2ncnn2c1Sc1ccc(NC(=O)c2cc(OC)c(OC)c(OC)c2)cc1,i
Cc1cc(NCCS(=O)(=O)N(C)C)nc(-c2cccnc2)n1,i
CCOc1ccc(-c2cc(C(=O)NCc3ccc(S(N)(=O)=O)cc3)no2)cc1,+
COc1ccc(-c2ncc3c(=O)n(Cc4ccncc4)c(=O)n(C)c3n2)cc1,i
COc1ccc(OC)c(S(=O)(=O)N2CCC(n3c(C(F)(F)F)nc4cccnc43)CC2)c1,i
CCCSc1ncc(CN2CCC(N)(C(=O)O)C2)cn1 (centres undefined),i
COc1ccc(OC)c(CNC(=O)CN2C(=O)c3cccnc3Sc3ccccc32)c1,+
Cc1cccc2cc(CN3C[C@H](OC(C)C)[C@@H](O)C3)c(=O)[nH]c12,i
CCc1nc(CNc2nccc(-c3cn(C)nc3C)n2)cs1,i
COc1ccc(-c2ccc(=O)[nH]n2)cc1S(=O)(=O)Nc1ccc(C)cc1C,i
O=C(CN1CCCN(Cc2ccccc2)S1(=O)=O)NCc1ccc(Cl)cc1,i
Fc1cccc(F)c1CCC1CCCN(Cc2cscn2)C1 (centres undefined),i
SMILES,FECH inh
Cc1cccc(C(=O)Nc2cc(C)ccc2OCc2cc(=O)n3oc(C)cc3n2)c1,i
CSc1nc(-c2ccc(C)cc2)c(C#N)c(N(C)CCO)n1,i
O=C(CCC(=O)N1CCN(CC2CCCO2)CC1)NC1CCCC1 (centres undefined),+
CCCN(c1nc2nc(C)cc(C)n2n1)S(=O)(=O)c1ccccc1,i
NS(=O)(=O)c1ccc(NC(=O)CSc2nc3c(c(=O)[nH]2)CCCC3)cc1,+
c1cn(-c2cc3c(cc2-n2cnnc2)OCCO3)cn1,i
CC(=O)Nc1nc2n(n1)C(c1c(F)cccc1Cl)C=C(c1ccc(C)cc1)N2 (centres undefined),i
CCc1cccc(C)c1NS(=O)(=O)c1cc(N2C(=O)CCS2(=O)=O)ccc1C,+
O[C@@H]1CN(c2ncnc3sccc23)CC[C@H]1c1ccc2c(c1)OCO2,i
Cc1ccc(C)c(OC(C)C(=O)N(C)Cc2n[nH]c3c2CCC3)c1 (centres undefined),i
CCOc1ccc(C(=O)Nc2ccc(Cl)c(N3CCCS3(=O)=O)c2)cc1,i
CCc1cccc(NC(=O)CSc2cc(Oc3cc(C)cc(C)c3)ncn2)c1,+
Cc1cc(Nc2ccccc2)nc(Nc2ccc(NC(=O)C3CCCCC3)cc2)n1,i
Cc1ccc(NCc2nc3nc4c(c(=O)n3[nH]2)CCC4)c(C)c1,+
CC(C)c1nc(CCN(C)C(=O)c2ccc(Cl)cn2)no1,i
Cc1ccc(NC(=O)COc2ccccc2)cc1OCc1cc(=O)n2cccc(C)c2n1,+
Cc1ccc(Cn2c(CNS(=O)(=O)c3ccccc3Cl)nc3cccnc32)cc1,i
COC(=O)c1cc2ccsc2n1CC(=O)Nc1c(C)cccc1C,i
CCCc1c(C)nc2ncnn2c1Sc1ccccc1NC(=O)c1cccc(Cl)c1,i
Cc1ccc(NC(=O)CN2C(=O)CN(C)C(=O)c3ccccc32)cc1,i
COc1ccc(CCNC(=O)C2CCCN2c2nnc(N3CCCCC3=O)s2)cc1OC (centres undefined),i
O=C(NC1CC1)C1CN(Cc2cc3ccccc3[nH]2)CCN1 (centres undefined),i
Cc1nnc(SCCCNC(=O)C2Cc3ccccc3CN2C)s1 (centres undefined),i
COc1cccc(N2CCN(C(=O)c3nc4ccccc4n(C)c3=O)CC2)c1,+
CC1=NOC(C)(CNC(=O)CCc2n[nH]c3c2CCCC3)C1 (centres undefined),i
Cc1ccc(C)c(S(=O)(=O)N2CCC(n3c(C(F)(F)F)nc4cccnc43)CC2)c1,i
CC(C)CC(C)N(C)C(=O)c1cc(CN2CCOCC2)on1 (centres undefined),i
COc1cccc(C(=O)Nc2ccc(Nc3nc(C)cc(Nc4ccccc4)n3)cc2)c1,i
